Laboratory results as given in the supplement of paper PMC11732987, “Enantioselective OTUD7B fragment discovery through chemoproteomics screening and high-throughput optimisation” (Communications Chemistry, 2025).

Assays:
Test in all cases: log2 ratio of Biotin-Ahx-Ub-VS probe labelling (fragment/DMSO); higher = less target engagement (more negative = stronger competition), active = hit call of the paper (q ≤ 0.05, log2 ratio ≤ -1)
Details in all cases: compound concentration: 200 uM; treatment time: 3 h
[1] = biological target: USP34 (UniProt Q70CQ2)
Outline: (§1)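 Each value is an average log2 ratio of fragment to vehicle, tested by unpaired t-test. The underlying Spectronaut label-free quantities were global-median-normalised, and only proteins with ≥2 unique peptides were included. Triplicate HEK293T lysate samples (495 µg) were exposed to fragment at 200 µM or vehicle for 3 h, then to Biotin-Ahx-Ub-VS at 0.5 µM final for 1 h, before NeutrAvidin enrichment of labelled DUBs, LysC and trypsin digestion, and diaPASEF LC-MS/MS.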

[2] = biological target: T1, USP36 (UniProt Q9P275)
T1 sequence (whole entry): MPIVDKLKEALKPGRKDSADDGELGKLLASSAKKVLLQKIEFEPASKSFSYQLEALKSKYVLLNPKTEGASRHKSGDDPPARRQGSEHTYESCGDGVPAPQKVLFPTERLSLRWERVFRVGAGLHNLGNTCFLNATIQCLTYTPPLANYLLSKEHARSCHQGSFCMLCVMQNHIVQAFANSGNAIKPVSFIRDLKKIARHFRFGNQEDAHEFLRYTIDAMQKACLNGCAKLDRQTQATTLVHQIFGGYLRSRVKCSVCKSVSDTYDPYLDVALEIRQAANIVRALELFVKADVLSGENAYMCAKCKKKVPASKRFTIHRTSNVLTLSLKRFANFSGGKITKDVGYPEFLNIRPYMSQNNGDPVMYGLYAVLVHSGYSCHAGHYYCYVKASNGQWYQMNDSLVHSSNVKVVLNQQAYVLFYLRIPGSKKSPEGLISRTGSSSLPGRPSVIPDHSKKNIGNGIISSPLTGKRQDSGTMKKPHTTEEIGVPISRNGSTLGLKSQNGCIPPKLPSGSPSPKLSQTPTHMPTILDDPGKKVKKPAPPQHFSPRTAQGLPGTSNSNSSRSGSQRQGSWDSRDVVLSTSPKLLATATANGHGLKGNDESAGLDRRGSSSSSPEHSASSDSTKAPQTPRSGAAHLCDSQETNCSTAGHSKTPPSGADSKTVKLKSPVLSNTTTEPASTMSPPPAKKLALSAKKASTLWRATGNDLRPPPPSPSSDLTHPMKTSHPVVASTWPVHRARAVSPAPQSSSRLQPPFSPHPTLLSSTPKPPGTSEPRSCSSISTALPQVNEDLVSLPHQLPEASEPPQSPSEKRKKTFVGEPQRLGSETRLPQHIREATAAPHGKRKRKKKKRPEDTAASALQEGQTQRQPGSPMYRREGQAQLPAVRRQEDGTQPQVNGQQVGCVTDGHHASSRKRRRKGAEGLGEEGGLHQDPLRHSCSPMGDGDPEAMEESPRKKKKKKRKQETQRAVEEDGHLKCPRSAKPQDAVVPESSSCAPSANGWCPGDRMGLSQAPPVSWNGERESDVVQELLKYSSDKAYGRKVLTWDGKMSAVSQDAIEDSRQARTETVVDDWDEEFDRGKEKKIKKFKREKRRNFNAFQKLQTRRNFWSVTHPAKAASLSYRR
Outline: as §1

[3] = biological target: T2, USP38 (UniProt Q8NB14)
T2 sequence (whole entry): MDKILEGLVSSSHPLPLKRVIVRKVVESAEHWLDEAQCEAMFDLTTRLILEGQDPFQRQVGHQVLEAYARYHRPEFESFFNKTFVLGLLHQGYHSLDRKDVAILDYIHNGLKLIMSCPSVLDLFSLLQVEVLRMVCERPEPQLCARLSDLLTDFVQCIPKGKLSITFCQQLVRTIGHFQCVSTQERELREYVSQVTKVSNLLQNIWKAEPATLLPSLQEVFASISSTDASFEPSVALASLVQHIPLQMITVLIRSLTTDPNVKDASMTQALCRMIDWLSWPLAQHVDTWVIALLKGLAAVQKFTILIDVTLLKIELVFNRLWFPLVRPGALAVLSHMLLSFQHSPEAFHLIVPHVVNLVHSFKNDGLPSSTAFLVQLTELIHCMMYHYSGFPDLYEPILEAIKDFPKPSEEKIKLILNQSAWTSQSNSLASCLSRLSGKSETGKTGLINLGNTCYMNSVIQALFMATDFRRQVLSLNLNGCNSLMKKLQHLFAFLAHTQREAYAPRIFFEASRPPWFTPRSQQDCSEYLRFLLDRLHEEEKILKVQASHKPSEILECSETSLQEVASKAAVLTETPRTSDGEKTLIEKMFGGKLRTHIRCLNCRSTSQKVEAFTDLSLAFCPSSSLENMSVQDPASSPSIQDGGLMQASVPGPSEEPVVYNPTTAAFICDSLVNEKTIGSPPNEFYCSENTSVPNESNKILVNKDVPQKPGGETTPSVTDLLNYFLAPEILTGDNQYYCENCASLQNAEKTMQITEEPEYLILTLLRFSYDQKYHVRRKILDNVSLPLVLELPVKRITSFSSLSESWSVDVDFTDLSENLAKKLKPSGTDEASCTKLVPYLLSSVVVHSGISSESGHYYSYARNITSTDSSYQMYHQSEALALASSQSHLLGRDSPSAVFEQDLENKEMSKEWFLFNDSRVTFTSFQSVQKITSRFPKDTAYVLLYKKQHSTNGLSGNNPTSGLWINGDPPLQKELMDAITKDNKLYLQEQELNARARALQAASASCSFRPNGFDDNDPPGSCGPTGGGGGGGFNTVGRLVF
Outline: as §1

[4] = biological target: T3, USP39 (UniProt Q53GS9)
T3 sequence (whole entry): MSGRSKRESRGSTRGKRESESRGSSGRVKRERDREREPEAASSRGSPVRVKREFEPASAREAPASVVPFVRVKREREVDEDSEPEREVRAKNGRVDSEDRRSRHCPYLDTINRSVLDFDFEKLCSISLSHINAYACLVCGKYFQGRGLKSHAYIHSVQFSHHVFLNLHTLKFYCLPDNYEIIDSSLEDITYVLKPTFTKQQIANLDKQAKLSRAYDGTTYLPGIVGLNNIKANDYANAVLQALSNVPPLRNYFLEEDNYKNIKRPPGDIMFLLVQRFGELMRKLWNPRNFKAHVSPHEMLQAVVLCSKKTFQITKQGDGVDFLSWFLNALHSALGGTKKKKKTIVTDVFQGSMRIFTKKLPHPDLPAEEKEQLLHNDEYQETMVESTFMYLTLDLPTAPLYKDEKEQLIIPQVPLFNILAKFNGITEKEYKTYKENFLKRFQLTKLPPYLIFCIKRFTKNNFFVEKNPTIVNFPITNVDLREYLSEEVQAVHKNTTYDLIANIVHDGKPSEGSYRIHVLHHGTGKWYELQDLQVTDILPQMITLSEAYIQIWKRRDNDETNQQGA
Outline: as §1

[5] = biological target: T4, USP4 (UniProt Q13107)
T4 sequence (whole entry): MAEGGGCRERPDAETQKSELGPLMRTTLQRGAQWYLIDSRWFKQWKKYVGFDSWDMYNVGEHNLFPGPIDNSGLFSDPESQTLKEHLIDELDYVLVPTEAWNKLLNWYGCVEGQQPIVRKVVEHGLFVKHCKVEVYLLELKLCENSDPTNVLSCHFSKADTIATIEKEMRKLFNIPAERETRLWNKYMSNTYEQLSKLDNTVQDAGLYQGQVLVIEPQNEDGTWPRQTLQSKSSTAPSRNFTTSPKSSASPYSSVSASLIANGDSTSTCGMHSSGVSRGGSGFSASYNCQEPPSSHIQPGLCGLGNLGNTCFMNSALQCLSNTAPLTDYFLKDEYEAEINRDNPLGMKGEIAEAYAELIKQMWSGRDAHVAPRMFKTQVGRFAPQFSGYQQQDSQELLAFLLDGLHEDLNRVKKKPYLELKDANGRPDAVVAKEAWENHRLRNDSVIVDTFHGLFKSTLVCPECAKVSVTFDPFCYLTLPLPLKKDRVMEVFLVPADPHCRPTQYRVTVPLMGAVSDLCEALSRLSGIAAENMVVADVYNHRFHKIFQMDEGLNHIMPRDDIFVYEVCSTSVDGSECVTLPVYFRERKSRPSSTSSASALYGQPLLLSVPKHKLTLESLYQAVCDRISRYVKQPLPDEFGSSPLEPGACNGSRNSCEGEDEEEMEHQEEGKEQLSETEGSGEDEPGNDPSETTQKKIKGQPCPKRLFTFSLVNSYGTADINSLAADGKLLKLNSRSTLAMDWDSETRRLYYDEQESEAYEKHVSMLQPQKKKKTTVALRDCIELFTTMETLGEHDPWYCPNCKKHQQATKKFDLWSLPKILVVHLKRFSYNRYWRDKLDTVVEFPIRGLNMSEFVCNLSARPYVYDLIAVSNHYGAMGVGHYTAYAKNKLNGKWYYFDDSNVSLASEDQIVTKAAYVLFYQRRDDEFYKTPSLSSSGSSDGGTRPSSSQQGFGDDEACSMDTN
Outline: as §1

Measured: log2 ratio of Biotin-Ahx-Ub-VS probe labelling

Sequence of USP34 (Q70CQ2 whole entry, the tested form may be a part): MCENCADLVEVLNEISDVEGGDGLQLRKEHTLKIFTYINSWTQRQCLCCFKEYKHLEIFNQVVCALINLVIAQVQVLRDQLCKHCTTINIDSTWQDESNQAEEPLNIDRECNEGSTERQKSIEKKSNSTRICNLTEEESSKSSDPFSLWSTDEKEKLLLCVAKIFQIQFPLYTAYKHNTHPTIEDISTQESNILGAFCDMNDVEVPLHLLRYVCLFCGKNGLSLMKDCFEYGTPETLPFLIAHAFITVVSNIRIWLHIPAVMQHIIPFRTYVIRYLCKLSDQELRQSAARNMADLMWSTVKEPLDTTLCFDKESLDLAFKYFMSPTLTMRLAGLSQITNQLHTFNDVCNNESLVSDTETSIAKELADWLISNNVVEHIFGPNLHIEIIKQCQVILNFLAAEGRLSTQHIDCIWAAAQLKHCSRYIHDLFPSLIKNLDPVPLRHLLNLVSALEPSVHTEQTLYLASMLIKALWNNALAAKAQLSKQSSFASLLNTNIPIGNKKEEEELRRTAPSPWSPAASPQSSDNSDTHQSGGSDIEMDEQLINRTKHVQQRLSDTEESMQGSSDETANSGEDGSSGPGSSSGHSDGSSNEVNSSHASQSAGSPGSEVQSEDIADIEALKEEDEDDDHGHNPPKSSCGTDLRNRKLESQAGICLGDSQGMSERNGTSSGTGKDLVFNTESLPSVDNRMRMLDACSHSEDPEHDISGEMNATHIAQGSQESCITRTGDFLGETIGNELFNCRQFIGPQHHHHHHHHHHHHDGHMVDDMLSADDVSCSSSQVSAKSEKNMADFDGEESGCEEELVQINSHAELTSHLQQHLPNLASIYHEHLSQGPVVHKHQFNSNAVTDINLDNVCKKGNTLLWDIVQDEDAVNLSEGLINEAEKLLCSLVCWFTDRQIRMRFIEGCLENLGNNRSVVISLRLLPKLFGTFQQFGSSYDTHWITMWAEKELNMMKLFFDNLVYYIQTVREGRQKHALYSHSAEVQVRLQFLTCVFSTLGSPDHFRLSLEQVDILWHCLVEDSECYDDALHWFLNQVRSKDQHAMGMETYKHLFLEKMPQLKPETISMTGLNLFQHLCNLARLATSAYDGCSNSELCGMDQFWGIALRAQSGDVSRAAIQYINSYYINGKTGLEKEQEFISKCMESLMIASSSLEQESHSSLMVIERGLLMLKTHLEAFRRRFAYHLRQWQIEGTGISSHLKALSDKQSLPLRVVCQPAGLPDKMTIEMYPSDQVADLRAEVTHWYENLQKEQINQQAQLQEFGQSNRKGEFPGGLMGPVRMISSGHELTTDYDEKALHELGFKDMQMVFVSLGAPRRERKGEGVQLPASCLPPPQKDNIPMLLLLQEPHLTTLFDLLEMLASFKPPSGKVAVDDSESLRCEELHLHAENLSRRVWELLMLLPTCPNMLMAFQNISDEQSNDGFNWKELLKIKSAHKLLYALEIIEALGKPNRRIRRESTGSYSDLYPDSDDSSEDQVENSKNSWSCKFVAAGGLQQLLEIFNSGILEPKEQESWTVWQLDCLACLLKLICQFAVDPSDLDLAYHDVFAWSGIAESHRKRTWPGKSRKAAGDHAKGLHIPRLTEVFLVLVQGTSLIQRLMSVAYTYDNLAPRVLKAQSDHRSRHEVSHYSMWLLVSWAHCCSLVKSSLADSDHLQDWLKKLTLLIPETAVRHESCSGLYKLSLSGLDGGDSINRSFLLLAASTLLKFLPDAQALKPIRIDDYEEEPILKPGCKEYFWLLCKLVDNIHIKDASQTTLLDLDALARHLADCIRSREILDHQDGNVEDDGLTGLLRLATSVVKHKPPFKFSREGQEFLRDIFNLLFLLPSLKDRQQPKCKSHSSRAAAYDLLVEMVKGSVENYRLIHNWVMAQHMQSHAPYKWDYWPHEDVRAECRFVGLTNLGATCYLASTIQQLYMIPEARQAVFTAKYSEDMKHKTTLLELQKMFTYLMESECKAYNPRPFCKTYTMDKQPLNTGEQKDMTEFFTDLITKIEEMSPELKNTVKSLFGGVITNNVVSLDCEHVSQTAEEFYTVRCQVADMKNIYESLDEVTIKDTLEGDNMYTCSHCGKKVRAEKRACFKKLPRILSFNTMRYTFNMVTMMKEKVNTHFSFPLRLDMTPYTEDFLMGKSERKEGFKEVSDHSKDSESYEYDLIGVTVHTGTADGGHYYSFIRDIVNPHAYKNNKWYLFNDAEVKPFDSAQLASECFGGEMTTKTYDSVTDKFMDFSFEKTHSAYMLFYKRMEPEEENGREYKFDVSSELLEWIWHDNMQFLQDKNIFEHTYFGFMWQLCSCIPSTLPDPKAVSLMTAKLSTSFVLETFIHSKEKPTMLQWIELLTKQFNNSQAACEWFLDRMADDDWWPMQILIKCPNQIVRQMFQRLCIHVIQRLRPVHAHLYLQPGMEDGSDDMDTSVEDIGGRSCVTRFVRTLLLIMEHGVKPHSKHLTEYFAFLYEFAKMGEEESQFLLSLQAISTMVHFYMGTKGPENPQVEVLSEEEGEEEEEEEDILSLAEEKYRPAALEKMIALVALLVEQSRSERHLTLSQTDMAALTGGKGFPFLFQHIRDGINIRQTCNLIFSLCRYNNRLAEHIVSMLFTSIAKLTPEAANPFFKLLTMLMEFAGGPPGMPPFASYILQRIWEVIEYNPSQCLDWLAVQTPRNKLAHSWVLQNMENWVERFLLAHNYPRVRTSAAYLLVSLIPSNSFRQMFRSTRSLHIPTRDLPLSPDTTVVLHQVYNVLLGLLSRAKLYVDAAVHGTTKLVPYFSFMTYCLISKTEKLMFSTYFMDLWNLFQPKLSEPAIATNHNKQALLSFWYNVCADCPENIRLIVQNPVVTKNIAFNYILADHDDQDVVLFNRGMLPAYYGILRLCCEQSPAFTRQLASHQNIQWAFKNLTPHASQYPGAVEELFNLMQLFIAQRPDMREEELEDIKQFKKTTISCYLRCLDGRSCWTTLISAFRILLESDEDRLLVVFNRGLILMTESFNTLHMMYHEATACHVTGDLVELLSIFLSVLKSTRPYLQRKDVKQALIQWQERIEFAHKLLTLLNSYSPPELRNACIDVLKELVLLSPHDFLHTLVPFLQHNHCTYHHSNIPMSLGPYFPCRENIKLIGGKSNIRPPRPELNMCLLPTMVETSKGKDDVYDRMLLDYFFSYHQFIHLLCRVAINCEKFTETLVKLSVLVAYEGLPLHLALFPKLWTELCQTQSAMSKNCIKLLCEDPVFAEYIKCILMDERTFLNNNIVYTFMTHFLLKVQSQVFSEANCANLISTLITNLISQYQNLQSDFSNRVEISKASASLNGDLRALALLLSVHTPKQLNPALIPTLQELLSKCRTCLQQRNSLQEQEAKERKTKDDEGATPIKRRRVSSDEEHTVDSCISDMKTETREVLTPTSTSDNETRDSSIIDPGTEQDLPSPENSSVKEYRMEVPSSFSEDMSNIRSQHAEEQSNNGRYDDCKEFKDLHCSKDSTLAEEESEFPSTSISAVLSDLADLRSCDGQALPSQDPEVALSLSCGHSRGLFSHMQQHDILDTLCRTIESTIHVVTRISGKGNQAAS

Cc1nc(-c2cccc(NC(=O)CCl)c2)cs1
inactive: [1] -0.392 | [2] 0.0209 | [3] -0.179 | [4] 0.188 | [5] -0.239
